# Source: PubChem BioAssay (several laboratories)
# Most compounds without a hit are left out; they make up all but 1.1% or so of the library.
# NTR1 agonist: NTR1 (human) agonism. NTR1-U2OS beta-arrestin-GFP spot imaging, agonist mode. activation, % at 20 µM. 0.17% of 330,000 active. P30989;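 active = activation at or above 40% of the spot to cytoplasm intensity ratio, with at least 20 cells analyzed; inconclusive = wells under 20 cells, flagged as cytotoxic or low count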;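 also: 0% = DMSO without peptide and 100% = 100 nM NTR1 peptide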
# AI-2 QS mod: Vibrio harveyi AI-2 quorum sensing modulation; Vibrio harveyi JMH597 AI-2 luminescence/OD600 ratio, 9 h; active compounds read low; strain lacks LuxN and CqsS sensors; 0 = neutral-control median; activity change, % at 7.5 µM; 0.4% of 300,000 active; in the data active = activity change below about -75%, passing the limit was not always enough; inconclusive = no clear call, values can overlap the other calls;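 also: luminescence divided by OD600 gain over 9 h not by final OD600 alone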
# VLA-4 inh: inhibition in a human VLA-4 binding assay; VLA-4 expressing cells, ligand binding flow cytometry; P13612; 0.2% of 330,000 active; inhibition, % (about 7 µM as worked out from the volumes in the protocol); in the data active = inhibition above about 50%
# DSG3 Ab inh: human desmoglein-3 autoantibody binding inhibition. P32926. DSG3-coupled beads, scFv-anti-DSG3-GFP binding, flow cytometry; active compounds read low. 0.48% of 310,000 active. binding (percent of control), % at 10 µM;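 active = binding more than 3 SD below its plate's average and above zero; inconclusive = below that plate limit but binding exactly zero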;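 also: hits lower antibody fragment binding to DSG3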
# Target sequence (P32926 whole entry, looked up, the tested form may be a part): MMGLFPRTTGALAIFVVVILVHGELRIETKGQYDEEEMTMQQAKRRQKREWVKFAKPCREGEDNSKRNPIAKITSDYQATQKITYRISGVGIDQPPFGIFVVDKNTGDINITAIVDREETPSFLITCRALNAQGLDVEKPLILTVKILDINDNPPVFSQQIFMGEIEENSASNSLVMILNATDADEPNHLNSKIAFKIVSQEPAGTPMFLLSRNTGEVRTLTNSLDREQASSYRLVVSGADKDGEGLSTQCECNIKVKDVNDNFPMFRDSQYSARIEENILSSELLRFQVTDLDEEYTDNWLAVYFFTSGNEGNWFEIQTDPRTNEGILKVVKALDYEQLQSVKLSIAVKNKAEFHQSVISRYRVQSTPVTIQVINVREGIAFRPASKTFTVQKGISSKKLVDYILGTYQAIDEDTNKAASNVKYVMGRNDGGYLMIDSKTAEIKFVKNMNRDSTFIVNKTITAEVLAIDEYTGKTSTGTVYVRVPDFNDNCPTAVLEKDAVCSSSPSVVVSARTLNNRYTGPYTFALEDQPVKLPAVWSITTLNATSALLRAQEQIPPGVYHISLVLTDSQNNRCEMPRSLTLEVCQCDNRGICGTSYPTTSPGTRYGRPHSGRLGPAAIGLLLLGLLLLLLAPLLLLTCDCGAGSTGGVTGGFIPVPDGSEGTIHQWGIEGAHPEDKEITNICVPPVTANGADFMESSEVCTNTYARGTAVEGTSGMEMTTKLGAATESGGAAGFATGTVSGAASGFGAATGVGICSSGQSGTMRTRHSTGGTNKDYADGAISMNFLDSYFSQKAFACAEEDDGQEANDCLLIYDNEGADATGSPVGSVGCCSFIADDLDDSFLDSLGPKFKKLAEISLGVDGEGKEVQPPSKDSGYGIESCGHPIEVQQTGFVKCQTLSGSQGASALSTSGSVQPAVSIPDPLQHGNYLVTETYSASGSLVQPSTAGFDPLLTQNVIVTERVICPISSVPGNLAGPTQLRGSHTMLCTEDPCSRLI
# VLA-4 mod pick: human VLA-4 allosteric modulation in cherry picked compounds | shares compounds with VLA-4 inh | U937 cells, HUTS-21 LIBS mAb binding, flow cytometry; LDV ligand present at threefold Kd | inhibition, % at 6.7 µM | 2% of 1,300 active | AID 2813; in the data active = inhibition above about 40%;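 also: 0% = ligand without compound and 100% = no ligand background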
# Active calls of the source: *; ? = inconclusive; . = not tested or not shown.
SMILES,NTR1 agonist,AI-2 QS mod,VLA-4 inh,DSG3 Ab inh,VLA-4 mod pick
Cc1ccc(S(=O)(=O)Nc2ncccn2)cc1,1,17,-7,97,2
O=C(c1ccc(Cl)cc1)N1CCN(c2ccc(N3CCOCC3)nn2)CC1,.,.,.,97,.
Cc1cc2c(cc1C)C(c1cccc(F)c1)CC(=O)N2 (stereo unspecified),1,2,0,97,-4
Cc1cc(C)c(N(CC(=O)NC(C)(C)C)C(=O)CNC(=O)c2cccs2)c(C)c1,2,7,3,.,.
CNC(=O)COC(=O)c1ccc(NS(=O)(=O)c2ccc3c(c2)OCCO3)cc1,0,-3,6,116,.
CCN(CC(=O)Nc1ccc(N2CCOCC2)cc1)CC(=O)NC(C)(C)C,1,12,45,84,-10
CC1CCN(CCc2nc3cc(NC(=O)COc4ccc(Cl)cc4)ccc3n2C)CC1,0,20,7,112,.
Cc1cccc(C)c1NC(=O)CN(c1c(C)cccc1C)S(C)(=O)=O,.,.,.,100,.
CC[C@@]1(C(=O)OC)N[C@H](CN(C)C(=O)COC)[C@@H]2C(=O)N(Cc3ccccc3)C(=O)[C@@H]21,1,.,27,96,.
Cc1ccc([C@H]2C(C(=O)O)=C[C@@H](C(C)(C)C)N2S(=O)(=O)c2ccc(C)cc2)cc1,0,.,-12,105,.
O=C1NN(CCO)C(=S)Nc2ccccc21,.,.,.,110,.
CC(C)Cn1c(N)c(C(=O)CSc2nnc(-c3ccco3)n2C)c(=O)n(C)c1=O,2,.,53*,96,-3
O=C(CCC(=O)Nc1ccc(F)cc1)N/N=C/c1ccncc1,-1,2,56*,104,0
O=C1COc2ccc(C(=O)COC(=O)CNC(=O)c3ccccc3)cc2N1,0,10,2,100,.
N#CCN(CC#N)C(=O)C1c2ccccc2Oc2ccccc21,0,20,18,107,.
O=C(NCCc1ccccc1)c1c(F)cccc1F,0,-40,-6,100,.
CCC(=O)Nc1nnc(-c2ccc(Cl)s2)o1,0,12,45,78,0
CC(C)NC(=O)CCCC(=O)NC(C)C,2,1,42,103,-10
COCCNC(=O)/C(C#N)=C/c1c(F)cccc1Cl,0,-1,5,98,5
O=C(Cc1cccs1)Nc1ccccc1,-1,10,0,87,.
Fc1ccc2nc(Nc3nc4c(F)cc(F)cc4s3)sc2c1,.,8,4,100,.
CN(C(=O)c1cccc(NC(=O)Cc2ccc([N+](=O)[O-])cc2)c1)C1CCCCC1,2,.,-7,98,.
CC(NC(=O)/C(C#N)=C/c1ccc(Cl)c([N+](=O)[O-])c1)c1ccccc1 (stereo unspecified),24,24,61*,.,63*
CN1CCC(N(C)S(=O)(=O)c2ccc(NC(=O)COc3ccc(F)cc3)cc2)CC1,-1,9,50*,115,13
Cc1cc(C(=O)CCC(=O)Nc2cccc(F)c2)c(C)s1,.,.,.,102,.
SMILES,NTR1 agonist,AI-2 QS mod,VLA-4 inh,DSG3 Ab inh,VLA-4 mod pick
COC(=O)c1cc(CNC(=O)C(C)NS(=O)(=O)c2ccc(C)c(C)c2)ccc1OC (stereo unspecified),3,3,3,?,0
Cc1cccc(N(C)S(=O)(=O)c2ccc3c(c2)C(C)(C)C(=O)N3C)c1,4,19,-16,104,-2
COC(=O)c1c(NC(=O)c2ccco2)sc2c1CCC2,7,26,92*,.,-5
COC(=O)[C@]1(Cc2ccccc2)N[C@H](CN(C)C(=O)Nc2ccc(F)cc2)[C@@H]2C(=O)N(Cc3ccccc3)C(=O)[C@@H]21,3,.,1,103,2
COc1cc(/C=N/NC(=O)c2ccncc2)c([N+](=O)[O-])cc1OC,1,20,57*,98,-5
CCOc1ccc(Oc2c(/C=N/NC(=O)COc3ccccc3OC)c(C)nn2-c2ccccc2)cc1,11,25,46,126,3
COc1ccccc1NC(=O)N1CCN(c2ccccn2)CC1,-2,1,52*,101,-4
N#CCc1ccc(NC(=O)Cn2c(=O)oc3ccccc32)cc1,1,15,14,102,-15
COc1ccc(C(=O)c2c3ccccc3[n+]([O-])n2CCC(N)=O)cc1,0,10,55*,.,7
COc1ccc(CC(=O)O/N=C(\N)Cc2ccc(OC)cc2)cc1,-3,-6,-3,91,.
CCC(=O)c1cn(CC(=O)Nc2cccc(C)c2C)c2ccccc12,0,-2,23,95,3
O=c1c(O)c(-c2ccccc2)oc2cc(O)cc(O)c12,2,.,25,.,.
C[C@]12CCC(=O)C=C1CC[C@@H]1[C@@H]2[C@@H](O)C[C@@]2(C)[C@H]1CC[C@]2(O)C(=O)CO,0,23,29,101,-1
COc1ccc(NC(=O)CCNC(=O)Cn2cnc3ccccc3c2=O)cc1OC,0,29,30,109,.
O=C(Nc1ccc(F)cc1)Nc1cccnc1,.,31,-6,104,-3
COc1ccc(NC(=O)CN(c2ccc(C)cc2)S(=O)(=O)c2c(C)nn(C)c2C)cc1,1,10,-3,105,.
COc1ccc(OCC(=O)N2CCc3ccccc32)c([N+](=O)[O-])c1,.,.,.,104,.
Cc1ccc(CN2CCN(Cc3cccc(OCCO)c3)CC2CCO)o1 (stereo unspecified),-1,23,42,86,5
C=CCn1c(SCC(=O)Nc2nc(C)cs2)nnc1C(C)NC(=O)c1ccccc1Cl (stereo unspecified),-1,9,54*,100,2
Cc1cccc(NC(=O)Cn2c(=O)oc3ccccc32)c1C,2,26,-20,102,-4
COCCN1CC(=O)N2C(c3cccc(C)c3)c3[nH]c4ccccc4c3C[C@H]2C1=O (stereo partly specified),1,21,41,99,-3
CC(C)C1C(=O)N(Cc2cn(CC3CCCCC3)nn2)CCS(=O)(=O)N1Cc1ccc(-c2ccccc2)cc1 (stereo unspecified),.,.,.,108,.
Cc1ccnn1-c1ccc(C(=O)OCC(=O)Nc2ccc(F)cc2)cc1,0,.,.,101,.
O=C(O)c1ccc2c(c1)C(=O)N(c1cccc3ccccc13)C2=O,0,11,58*,93,3
Clc1cc(CSc2ccccc2)nc(-c2ccccc2)n1,11,11,94*,104,5
CC1(C)CC(N2CCCC2)=CC(=[N+]2CCCCC2)C1,2,12,50*,100,-9
Cc1cccc(C(=O)OCC(=O)N2CCCCCC2)c1C,-1,.,-2,132,0
C[C@]12c3[nH]c4ccc(Cl)cc4c3CCN1C(=O)[C@@H](CC(=O)NCc1cccc(C(F)(F)F)c1)C[C@@H]2C(=O)N1CCCCC1,9,.,.,99,.
